dFosB activator = activators of delta FosB homodimer, primary screen, biochemical, fluorescence polarization, TAMRA-CDK5 oligo, single point. purified delta FosB; percent of positive-control signal above neutral wells. 340,000 compounds, 0.99% hits. AID 493131, 2011. activation, % at 25 µM. Protein FosB (Mus musculus), P13346;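 active = mean activation above about 17%, with every replicate also reaching it, limit read from the data, passing the limit was not always enough; inconclusive = only one of the two conditions met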
Target sequence (P13346 whole entry, looked up): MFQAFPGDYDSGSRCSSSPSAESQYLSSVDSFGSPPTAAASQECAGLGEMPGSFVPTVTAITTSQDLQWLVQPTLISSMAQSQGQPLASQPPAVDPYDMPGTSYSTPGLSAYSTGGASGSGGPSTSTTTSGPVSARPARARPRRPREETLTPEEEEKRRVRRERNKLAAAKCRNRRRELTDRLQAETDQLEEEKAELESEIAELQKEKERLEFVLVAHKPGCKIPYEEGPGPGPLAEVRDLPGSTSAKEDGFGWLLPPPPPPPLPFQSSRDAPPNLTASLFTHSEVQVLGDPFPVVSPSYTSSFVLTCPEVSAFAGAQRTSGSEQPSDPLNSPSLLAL
Glyco luc inh = increase of ERlucT glycosylation luciferase signal, primary screen, N-linked glycosylation inhibitor project, D54 ERlucT cells, luminescence, set 2. 360,000 compounds, 0.23% hits. reporter increase, % at 12.5 µM. D54 ERlucT glycosylation luciferase reporter, 24 h; percent of 100 nM tunicamycin response;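 active = mean luciferase reporter signal, scaled so untreated is 0 and the glycosylation-blocking control 100, at or above a set limit in every replicate; inconclusive = mean reaches the limit but not every replicate does; inactive = mean below the limit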;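 note: luciferase carries N-glycosylation sites so blocking glycosylation raises the light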
RAD54 branch = inhibitors of human RAD54 branch migration, primary screen, biochemical, fluorescence, single point; DNA repair and recombination protein RAD54-like (Homo sapiens), Q92698; 360,000 compounds, 0.14% hits; RAD54 Holliday junction branch migration, FAM/BHQ fluorescence; inhibition, % at 10.4 µM;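 active = mean normalized replicate activity at least 40 and at least half of replicates scoring 40 or more; inconclusive = only one of the two criteria met; inactive = mean below 40 and under half of replicates reaching 40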;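 note: inhibitors cause a drop in the FAM fluorescence signal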
CFTR F508del cor = F508del CFTR correction, initial screen, CFBE line, single point; CFBE cells, YFP halide quenching; stimulated with forskolin plus potentiator P3; % fluorescence drop versus neutral controls; activity (quench increase), % at 7.58 µM; 350,000 compounds, 0.36% hits; AID 720511, 2013;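 active = mean added fluorescence quench of at least 8% versus neutral control, with both replicates also reaching 8%; inconclusive = only one of the mean or replicate conditions met; inactive = mean below 8% and not both replicates reaching 8%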;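 note: cells transiently co-express mutant CFTR-F508del with the halide-sensitive YFP; corrector assay measuring rescue of mutant channel to the surface after 24 h compound exposure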
PvdQ acylase = P. aeruginosa PvdQ acylase inhibitors, primary screen, biochemical, fluorescence, plate reader and imaging, single point. PvdQ acylase [Pseudomonas aeruginosa LESB58]. purified PvdQ acylase. inhibition, % at 10 µM. 340,000 compounds, 0.063% hits. AID 488965, 2010; in the data active = inhibition above about 30%, passing the limit was not always enough; inconclusive = no clear call, values can overlap the other calls
RAD52 anneal inh = RAD52 DNA annealing inhibitors, primary screen, biochemical, FRET, single point, set 2; AID 651710, 2012; 360,000 compounds, 0.46% hits; DNA repair protein RAD52 homolog (Homo sapiens), P43351; inhibition, % at 18.7 µM; recombinant RAD52 DNA annealing, FRET fluorescence;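 active = every replicate showing at least 50% inhibition; inconclusive = mean inhibition at least 50% but not in every replicate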
Target sequence (P43351 whole entry, looked up): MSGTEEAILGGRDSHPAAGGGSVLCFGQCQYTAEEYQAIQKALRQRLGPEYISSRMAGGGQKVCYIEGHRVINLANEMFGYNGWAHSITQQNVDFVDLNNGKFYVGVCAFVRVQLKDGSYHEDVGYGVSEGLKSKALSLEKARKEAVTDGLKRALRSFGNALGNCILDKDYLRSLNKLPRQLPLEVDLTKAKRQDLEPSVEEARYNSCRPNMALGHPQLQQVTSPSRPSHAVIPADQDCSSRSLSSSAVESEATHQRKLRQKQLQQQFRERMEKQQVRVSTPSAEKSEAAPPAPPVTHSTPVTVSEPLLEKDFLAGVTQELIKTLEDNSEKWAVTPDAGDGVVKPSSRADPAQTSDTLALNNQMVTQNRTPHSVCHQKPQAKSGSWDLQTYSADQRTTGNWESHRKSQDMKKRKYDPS
Each line names hits and unclear results; the compound was inactive in the other large screens; ! = not active in a repeat. Sampled rows, rich in hits. Any-hit rate of the full collection: about 1.5%.

CCC(=O)N1[C@H](CN(C)C(C)=O)[C@H](c2ccc(C3=CCCC3)cc2)[C@@H]1CO	none (no result: dFosB activator, Glyco luc inh, RAD54 branch, PvdQ acylase)
COc1ccc(C)cc1Nc1nc(-c2c[nH]c3ccccc23)cs1	dFosB activator 27 (no result: RAD54 branch)
COc1ccc(OC)c(-c2cc(-c3cccnc3)nc(N)c2C#N)c1	Glyco luc inh inconclusive, CFTR F508del cor 9.0
CCOC(=O)c1oc2ccc(S(=O)(=O)n3nc(-c4ccccc4)cc3N)cc2c1C	CFTR F508del cor 8.2
Cc1[nH]c2ccccc2c1/C=N/Nc1nc(Nc2ccccc2)nc(N2CCOCC2)n1	dFosB activator 23.5 (no result: CFTR F508del cor, RAD52 anneal inh)
CN1/C(=C\C=C(C#N)C#N)C(C)(C)c2ccccc21	dFosB activator 113
CCCNC(=O)C[C@@H]1C[C@H]2c3cc(NC(=O)Nc4ccc(F)cc4)ccc3O[C@H]2[C@H](CO)O1	none (no result: dFosB activator, Glyco luc inh, PvdQ acylase)
CNC[C@H]1Oc2ncc(-c3ccc(OC)cc3)cc2C(=O)N([C@@H](C)CO)C[C@@H]1C	none (no result: dFosB activator, Glyco luc inh, RAD54 branch, PvdQ acylase, RAD52 anneal inh)
CN=C1S/C(=C\c2ccc(Cl)cc2)C(=O)N1C	none (no result: RAD54 branch)
COc1cc(/C=C/c2nnc3c4ccccc4ncn23)cc(OC)c1OC	dFosB activator 27.1 (no result: RAD54 branch, CFTR F508del cor)
Cc1ccc(S/C=C\C(=O)c2ccccc2)cc1	Glyco luc inh 47 (no result: RAD54 branch)
CCOC(=O)N1CCN(C(=O)C2CCC(=O)N(CCCN3CCCC3=O)C2)CC1 (stereo unspecified)	CFTR F508del cor 8.5
CN(c1cc2c(c3c1ccn3C)C1CCC2C1)C1CCCCC1 (stereo unspecified)	none (no result: dFosB activator, PvdQ acylase)
COc1cccc(S(=O)(=O)N2CCC3(CC2)CN[C@H](CO)c2[nH]c4cc(OC)ccc4c23)c1	none (no result: dFosB activator, Glyco luc inh, RAD54 branch, PvdQ acylase, RAD52 anneal inh)
CN(C)CC(=O)N1[C@H](CO)[C@@H](c2ccccc2)C12CN(C(=O)C1CCCC1)C2	none (no result: dFosB activator, Glyco luc inh, RAD54 branch, PvdQ acylase)
C[C@@H]1CN([C@H](C)CO)C(=O)c2cc(NS(=O)(=O)c3cn(C)cn3)ccc2O[C@@H](C)CCCCO[C@H]1CN(C)S(=O)(=O)c1cccs1	none (no result: dFosB activator, Glyco luc inh, RAD54 branch, PvdQ acylase)
CCc1ccc(NC(=O)NCC2CCN(Cc3cccc(Cl)c3)CC2)cc1	none
O=C(C1CC1)N1CC2(C1)[C@H](c1ccccc1)[C@H](CO)N2Cc1cncnc1	none (no result: dFosB activator, Glyco luc inh, RAD54 branch, PvdQ acylase)
COc1ccc(-c2cc(NC=O)c3ncc(-c4ccc(OC)c(OC)c4)n3c2)cc1	CFTR F508del cor 8.4 (no result: dFosB activator, PvdQ acylase)
CC(C)CC#Cc1cnc2c(c1)C(=O)N([C@H](C)CO)C[C@@H](C)[C@@H](CN(C)Cc1cncnc1)O2	none (no result: dFosB activator, Glyco luc inh, PvdQ acylase)
Cn1cc(-c2cnc3c(NC=O)cc(-c4cccc(C(F)(F)F)c4)cn23)cn1	none (no result: dFosB activator, PvdQ acylase)
CC(=O)N1CCc2cc(S(=O)(=O)N3c4ccccc4CC3C)ccc21 (stereo unspecified)	CFTR F508del cor 10
COc1ccc(S(=O)(=O)N2CCCCC2)cc1NC(=O)c1[nH]c(C)c(C(C)=O)c1C	Glyco luc inh 55 (no result: RAD52 anneal inh)
Cc1cccc(S(=O)(=O)N[C@H]2CC[C@@H](CCNC(=O)CCN3CCCCC3)O[C@H]2CO)c1	none (no result: dFosB activator, Glyco luc inh, PvdQ acylase)
CN(C)S(=O)(=O)c1ccc(N2CCCC2)c(C(=O)Nc2ccccc2Br)c1	none
C[C@@H]1CN([C@H](C)CO)C(=O)Cc2cc(NS(=O)(=O)c3cn(C)cn3)ccc2O[C@H]1CN(C)C	none (no result: dFosB activator, Glyco luc inh, PvdQ acylase)
O=C(NCCOc1ccccc1F)c1cc([N+](=O)[O-])ccc1N1CCOCC1	CFTR F508del cor 8.3
COc1cc(CNc2ccc(O)cc2)cc(Br)c1OCc1ccccc1	Glyco luc inh 57 (no result: RAD54 branch)
CN=C1S/C(=C\c2ccc(SC)cc2)C(=O)N1C	PvdQ acylase 48
CCn1c(SCC(=O)N/N=C/c2cc(OC)c(O)c(OC)c2)nc2ccccc21	none (no result: CFTR F508del cor, RAD52 anneal inh)
Cn1ccc2c(N(Cc3ccccc3)Cc3ccccc3)cc3c(c21)C1CCC3C1 (stereo unspecified)	none (no result: dFosB activator, PvdQ acylase)
CN1C(=O)c2cc(NS(=O)(=O)c3cccc(F)c3)ccc2OC[C@H]2O[C@H](CC(=O)O)CC[C@@H]21	none (no result: dFosB activator, Glyco luc inh, PvdQ acylase)
COc1ccc(CC(=O)Nc2cccc(-c3nnc(-c4ccco4)o3)c2)cc1	dFosB activator 67 (no result: CFTR F508del cor, RAD52 anneal inh)
O=C(C[C@H]1CC[C@@H](NC(=O)C2CCC2)[C@@H](CO)O1)Nc1nccs1	none (no result: dFosB activator, Glyco luc inh, PvdQ acylase)
CCOc1ccc(/C=C2\SC(=S)N(CC(=O)Nc3ccccn3)C2=O)cc1	dFosB activator 22
O=C(N/N=C/c1cc2c3c(c1O)CCCN3CCC2)c1ccccc1O	CFTR F508del cor 8.3 (no result: RAD54 branch)
C[C@@H]1CCCCO[C@@H](CN(C)S(=O)(=O)c2ccc(Cl)cc2)[C@@H](C)CN([C@@H](C)CO)C(=O)c2cc(NC(=O)c3ccncc3)ccc2O1	none (no result: dFosB activator, Glyco luc inh, PvdQ acylase)
COc1ccccc1NC(=O)CC1SC(=N)N(c2ccccc2)C1=O (stereo unspecified)	none (no result: RAD54 branch)
O=C1CN(S(=O)(=O)Cc2ccccc2)C[C@@H]2[C@H](c3ccc(C#CC4CC4)cc3)[C@@H](CO)N12	none (no result: dFosB activator, Glyco luc inh, RAD54 branch, PvdQ acylase)
COc1ccc2c3c([nH]c2c1)[C@H](CO)N(C(C)=O)CC31CN(Cc2cc(-c3ccccc3)on2)C1	none (no result: dFosB activator, Glyco luc inh, RAD54 branch, PvdQ acylase)
Cc1cc2oc(=O)cc(CN3CCN(C/C=C/c4ccccc4)CC3)c2cc1O	dFosB activator 24.6 (no result: CFTR F508del cor, RAD52 anneal inh)
CS(=O)(=O)Nc1ccc(C2=NN(S(C)(=O)=O)C(c3ccccc3)C2)cc1 (stereo unspecified)	none (no result: RAD52 anneal inh)
CC(=O)O[C@H]1CC[C@@]2(C)C(=CC[C@H]3[C@@H]4CC[C@H](C5(C)OCCO5)[C@@]4(C)CC[C@@H]32)C1	none (no result: CFTR F508del cor, RAD52 anneal inh)
Cc1ccnc(NC(=O)CCCOc2cc(=O)n(C)c3ccccc23)c1	Glyco luc inh 26!
C[C@H](CO)N1C[C@H](C)[C@@H](CN(C)Cc2cccc(F)c2)OCc2ccccc2-c2ccccc2C1=O	none (no result: dFosB activator, Glyco luc inh, PvdQ acylase)
O=C(c1[nH]ncc1-c1cccc(Br)c1)C1CO1 (stereo unspecified)	CFTR F508del cor 10.9 (no result: RAD54 branch)
CC(=O)Nc1ccc(C(=O)N/N=C/c2cc(Br)cc(Br)c2O)cc1	dFosB activator 96.6 (no result: RAD54 branch)
Nc1ccc(-c2cc(NC=O)c3ncc(-c4cccc(C(F)(F)F)c4)n3c2)cn1	Glyco luc inh 28.6 (no result: dFosB activator, PvdQ acylase)
Fc1ccccc1-c1ccc(/C=N/Nc2nc3ccccc3[nH]2)o1	dFosB activator 22 (no result: RAD54 branch, CFTR F508del cor)
C[C@H]1CN([C@@H](C)CO)S(=O)(=O)c2ccc(-c3ccc(C#N)cc3)cc2O[C@@H]1CN(C)Cc1ccccn1	CFTR F508del cor 11.7 (no result: dFosB activator, Glyco luc inh, PvdQ acylase)
Nc1nc(=S)c2ncn(C3OC(CO)C(O)C3O)c2[nH]1 (stereo unspecified)	Glyco luc inh 66
O=C(c1ccc(F)cc1)N1CCCCN2[C@H](CO)[C@H](c3ccc(-c4ccc(F)cc4)cc3)[C@@H]2C1	none (no result: dFosB activator, Glyco luc inh, PvdQ acylase, RAD52 anneal inh)
COc1cccc(CN2C[C@@H]3N[C@H](C2)C3c2ccc(-c3ccc(C#N)cc3)cc2)c1 (stereo partly specified)	RAD52 anneal inh 71.1! (no result: dFosB activator, Glyco luc inh, RAD54 branch, PvdQ acylase)

Assay outcomes from PubChem BioAssay.
